# Source: PubChem BioAssay (several laboratories)
# Hits are enriched below; roughly 3.3% of the tested compounds scored in any of these assays.
# BoNT-A LC inh2: inhibitors of Botulinum neurotoxin A light chain protease | multiplex microsphere protease substrate cleavage, flow cytometry | inhibition, % at 10 µM | actives 0.17% (n = 360,000) | AID 588499
# Anthrax LF prot: inhibitors of Bacillus anthracis lethal factor protease. P15917. inhibition, % at 10 µM. actives 0.12% (n = 360,000). multiplex microsphere protease cleavage assay, LF
# Autofluor counter: counter-screen for toxin protease inhibitors: compound fluorescence. AID 624483. compound autofluorescence counterscreen, microsphere flow cytometry; stronger effect = higher value. fluorescence intensity (concentration not given with the values). actives 3.1% (n = 360,000); in the data active means fluorescence intensity above about 16000; inconclusive means no clear call, values can overlap the other calls
# BoNT-F LC inh: inhibitors of Botulinum neurotoxin F light chain protease | actives 0.22% (n = 360,000) | inhibition, % at 10 µM | Multiplex microsphere protease cleavage assay, flow cytometry; in the data active means inhibition above about 35%, passing the limit was not always enough; inconclusive means no clear call, values can overlap the other calls
# MazF activator: MazEF (E. coli) toxin RNase activation; P0AE70; FAM/BHQ RNA-DNA oligo cleavage fluorescence, 5 h; activation, % at 20 µM; actives 0.32% (n = 350,000); in the data active means activation above about 50%
# PriA SSB inh: blocks PriA binding to SSB C-terminal tail; AlphaScreen SSBct-PriA binding, biotinylated peptide; inhibition, % at 33 µM; actives 0.6% (n = 430,000); AID 1272365; in the data active means inhibition mostly above about 37%, no sharp cut-off; inactive means mostly below about 20%
# A number is an active result; – = inactive; ? = inconclusive; · = not tested or not shown; ! = not confirmed by another sample. Unless noted, no stated cut-off is given here; in the data, active means inhibition above about 30%; inconclusive means no clear call, values can overlap the other calls; inactive means below that.
SMILES,BoNT-A LC inh2,Anthrax LF prot,Autofluor counter,BoNT-F LC inh,MazF activator,PriA SSB inh
CCOc1ccc(-c2ccc(N3CCN(C(=O)NC4CCCCC4)CC3)nn2)cc1,·,·,·,·,·,–
O=C1CSC(=Nc2ccc(Cl)cc2)N1,–,–,–,–,–,–
COc1ccc(NC(=O)CC2CCCCN2S(=O)(=O)c2cccs2)cc1Cl (configuration not stated),·,·,·,·,·,–
CCc1c(C)nc(N)nc1N1N=C1SCC#N,–,–,22462,–,–,–
O=C1C(=Cc2cccn2-c2ccc(O)cc2)C(=O)c2ccccc21,–,–,–,–,263,–
CC(=O)Nc1ccnc(-c2cccnc2)n1,–,–,–,–,–,–
COc1ccc(CCC(=O)N2CCC3(CC2)OCCO3)cc1,–,–,16327,–,–,–
CCOc1ccc(NC(=O)c2c(O)c3ccccc3n(-c3ccccc3)c2=O)cc1,·,·,·,·,·,–
Cc1ccc(Cl)cc1N1CCN(C(=O)CSc2nnc3n2C(C)(C)Cc2ccccc2-3)CC1,–,–,–,–,–,–
COc1cccc2sc(N3CCNCC3)nc12,·,·,·,·,·,–
Cc1ccc(S(=O)(=O)N2CCN(C(=O)N(C)C)CC2)cc1C,–,–,–,–,–,–
COc1cccc(-n2c(SCC(=O)Nc3sc4c(c3C(N)=O)CCC4)nc3ccccc3c2=O)c1,–,–,16606,–,–,–
CS(=O)(=O)c1cccc(C(=O)Nc2ccc(-c3nc4ccccc4s3)c(O)c2)c1,·,·,·,·,·,–
Cc1ccc(C(=O)NCc2ccco2)cc1S(=O)(=O)Nc1cccc(Cl)c1,?,–,21942,–,–,–
C=CCn1cc(C(=O)NCCOC)c(=O)c2cc(S(=O)(=O)N(CC)CC)ccc21,–,–,16280,–,–,–
Cn1nc(CN(Cc2ccco2)C(=O)CSc2ccc(F)cc2)cc1C1CC1,·,·,·,·,·,–
COc1ccc(N=Nc2ccc3ccccc3c2)c(O)c1,–,–,–,–,–,–
O=C1c2cc(S(=O)(=O)NCCCO)ccc2-c2ccc(S(=O)(=O)NCCCO)cc21,–,–,21753,–,–,–
COc1ccc(C2NC(=O)NC3=C2C(=O)CCC3)cc1 (configuration not stated),–,–,–,?,–,–
c1ccc(-n2ncc3c(NCCN4CCOCC4)ncnc32)cc1,–,–,16340,–,–,–
Cc1cc(C)cc(N(C(C)C(=O)NCCC2=CCCCC2)S(C)(=O)=O)c1 (configuration not stated),–,–,23149,–,–,–
CC(C)(C)OC(=O)N1CCC(c2cc(C(N)=O)n[nH]2)CC1,·,·,·,·,·,39.0
CCn1nc(NC(=O)c2ccco2)c2cc3ccccc3nc21,–,–,16504,–,–,–
CCn1c(SCC(=O)Nc2cc(C)on2)nc2c1c(=O)n(C)c(=O)n2C,?,–,24541,–,–,–
COc1ccccc1OCCCC(=O)Nc1cc(Cl)cc(Cl)c1,·,·,·,·,·,–
SMILES,BoNT-A LC inh2,Anthrax LF prot,Autofluor counter,BoNT-F LC inh,MazF activator,PriA SSB inh
CC(C)N1CC2=C(OC(N)=C(C#N)C2c2cccnc2)/C(=C/c2cccnc2)C1 (configuration not stated),–,–,–,–,64.1,–
CCOC(=O)c1sc2ccccc2c1S(=O)(=O)NCc1ccc2c(c1)OCO2,·,·,·,·,·,–
Clc1ccccc1CSc1snnc1-c1ccccc1,?,–,20983,–,–,–
CCn1c(CCNC(=O)c2ccc(OC)cc2)nnc1SCC(=O)Nc1ccccc1F,–,–,–,–,–,–
COc1ccc(CCC(=O)Nc2c(C)nc3cc(C)ccn3c2=O)cc1,·,·,·,·,·,–
CC(C)c1ccc(NC(=O)C2CC(=O)N(C(C)C)C2)cc1 (configuration not stated),–,–,–,?,–,–
Cc1ccc(C(=O)NCC(c2ccc3c(c2)CCCN3C)N2CCCCC2)cc1 (configuration not stated),·,·,·,·,·,–
CCN(CC)C(=O)CN(c1ccc2c(c1)OCO2)S(C)(=O)=O,–,–,–,–,–,–
Nc1nc(N)c2cc([N+](=O)[O-])ccc2n1,–,–,–,–,–,–
FC(F)(F)c1nnc2c(Sc3ccccn3)nc3ccccc3n12,–,–,22962,–,–,–
O=C(Cc1ccccc1)Nc1nnc(CSc2ccccc2)o1,·,·,·,·,·,–
CC(C)C(C)NC(=O)CSc1nnc(-c2c[nH]c3ccccc23)o1 (configuration not stated),–,–,–,–,–,–
Cc1ccc(NC(=O)CN2CC(c3nc(-c4ncccn4)no3)C2)cc1Cl,·,·,·,·,·,–
O=[N+]([O-])c1cccc(/C=C/c2nc(C=Nc3ccccc3)c(O)o2)c1,–,–,–,–,133,–
Cc1ccc(OCC(=O)Nc2ccc3c(c2)nc2n3CCOC2)cc1,?,–,20169,–,–,–
COc1ccc(-c2ccc(-c3nnn(CC(C)=O)n3)cc2)cc1,–,–,22673,–,–,–
Cc1ccc(CSCCNC(=O)c2ccc(Cl)c(S(=O)(=O)N3CCOCC3)c2)cc1,–,–,20110,–,–,–
CCc1ccc(NC(=O)c2noc3c2CCCCC3)cc1,–,–,–,–,–,–
Cc1ccc(-c2noc(CN(C(=O)C(c3ccccc3)c3ccccc3)C(C)C)n2)cc1,–,–,23813,–,–,–
Cc1c(C(=O)N2CCN(CC(O)c3cccs3)CC2)cnn1-c1ccccc1 (configuration not stated),·,·,·,·,·,–
Cc1ccc(NC(=O)c2noc3c2CCCCC3)cc1C,–,–,16801,–,–,–
C=CCn1c(=O)c2ccccc2n2c(SCC(=O)/C(C#N)=C(\C)N)nnc12,?,–,24633!,–,–,–
Cc1ccc(-c2noc(-c3c[nH]c4ccc(S(=O)(=O)NC(C)C)cc4c3=O)n2)cc1,·,·,·,·,·,–
CCc1ccc2c(c1)CCCN2C(=O)c1ccccc1C(=O)O,–,–,19882,–,–,–
O=C(CCc1ccc(Oc2cc([N+](=O)[O-])cc([N+](=O)[O-])c2)cc1)N1CCCCCC1,–,–,–,–,–,38.8
SMILES,BoNT-A LC inh2,Anthrax LF prot,Autofluor counter,BoNT-F LC inh,MazF activator,PriA SSB inh
CCCCNc1ccccc1C(=O)OCC(=O)Nc1ccc(S(N)(=O)=O)cc1,–,–,17458,–,–,–
COc1ccc(CNC(=O)CSc2nnc(-c3ccc(NC(C)=O)cc3)n2C)cc1,–,–,17726,–,–,–
CCN(c1ccccc1)c1ncnc2c1cnn2-c1ccccc1,–,–,–,–,–,–
COc1ccc(C(O)CNC(=O)c2ccsc2)cc1OC (configuration not stated),·,·,·,·,·,–
O=C(CSc1cccc2cccnc12)NCCc1ccc(Cl)cc1,·,·,·,·,·,77
Cc1nc(-c2cccs2)ccc1C(=O)O,–,–,–,–,–,–
Cc1ccc(S(=O)(=O)N2CCCC[C@@H]2CC(=O)Nc2ccon2)cc1,·,·,·,·,·,–
Cc1nnc2ccc(N3CCC4(CC3)OCCO4)nn12,?,–,23146,–,–,–
CCc1ccc(C(=O)N2CCCN(C)CC2)s1,–,–,–,–,–,–
COc1ccc(NS(=O)(=O)c2ccc(-n3nnc4ccccc43)c([N+](=O)[O-])c2)cc1,–,–,21241,–,–,–
CCOC(=O)C(C(N)=NCc1ccco1)=C(O)c1ccccc1,·,·,·,·,·,–
CCCOc1ccc(C(=O)NC(C)C(=O)O)cc1 (configuration not stated),–,–,21313,–,–,–
